# Assay results from PubChem BioAssay (EPA / NIEHS).
# Inconclusive results are not listed. Calls of active or inactive are those of the source. How the source made its calls: active means hit-call score of the fitted dose curve at least 0.9, where 1 is the maximum; inconclusive means response in the unintended direction; inactive means score below 0.9.
# Columns and labels:
# [1] = molecular target: human AMP-activated Protein Kinase, alpha 1 (AMPKa1), PRKAA1 (gene 5562) (UniProt Q13131); assay: NVS_ENZ_hAMPKa1: NovaScreen (NVS) Enzymatic Assay for human AMP-activated Protein Kinase, alpha 1 (AMPKa1) (AID 2283130)
# human AMP-activated Protein Kinase, alpha 1 (AMPKa1), PRKAA1 (gene 5562), sequence (Q13131 whole entry, looked up): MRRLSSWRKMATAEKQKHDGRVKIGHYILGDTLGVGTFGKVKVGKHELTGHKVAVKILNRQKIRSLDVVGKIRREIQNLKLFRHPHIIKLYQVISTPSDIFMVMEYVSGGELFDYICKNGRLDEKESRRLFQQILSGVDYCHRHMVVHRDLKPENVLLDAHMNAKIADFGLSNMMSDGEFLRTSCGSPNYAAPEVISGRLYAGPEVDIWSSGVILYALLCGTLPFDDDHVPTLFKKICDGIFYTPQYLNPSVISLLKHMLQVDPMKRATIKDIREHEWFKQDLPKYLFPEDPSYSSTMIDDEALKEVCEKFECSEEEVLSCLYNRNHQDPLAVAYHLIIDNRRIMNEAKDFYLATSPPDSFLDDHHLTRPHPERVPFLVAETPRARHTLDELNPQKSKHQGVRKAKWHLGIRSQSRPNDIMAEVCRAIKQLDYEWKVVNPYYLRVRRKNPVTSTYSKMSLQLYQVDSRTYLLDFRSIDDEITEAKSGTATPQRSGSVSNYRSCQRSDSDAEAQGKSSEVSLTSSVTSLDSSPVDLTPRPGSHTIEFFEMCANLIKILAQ
# Outline: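 Compounds were screened in duplicate at 25 uM, and those reaching ~30% inhibition were titrated up to 50 uM. The enzyme was recombinant human AMPKα1, and kinase turnover was read by fluorescence/mobility shift 1 h post-dosing as loss of signal versus DMSO.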
# [2] = molecular target: human Aurora Kinase A - serine/threonine-protein Kinase 6 (AurA), AURKA (gene 6790) (UniProt O14965); assay: NVS_ENZ_hAurA: NovaScreen (NVS) Enzymatic Assay for human Aurora Kinase A - serine/threonine-protein Kinase 6 (AurA) (AID 2283142)
# human Aurora Kinase A - serine/threonine-protein Kinase 6 (AurA), AURKA (gene 6790), sequence (O14965 whole entry, looked up): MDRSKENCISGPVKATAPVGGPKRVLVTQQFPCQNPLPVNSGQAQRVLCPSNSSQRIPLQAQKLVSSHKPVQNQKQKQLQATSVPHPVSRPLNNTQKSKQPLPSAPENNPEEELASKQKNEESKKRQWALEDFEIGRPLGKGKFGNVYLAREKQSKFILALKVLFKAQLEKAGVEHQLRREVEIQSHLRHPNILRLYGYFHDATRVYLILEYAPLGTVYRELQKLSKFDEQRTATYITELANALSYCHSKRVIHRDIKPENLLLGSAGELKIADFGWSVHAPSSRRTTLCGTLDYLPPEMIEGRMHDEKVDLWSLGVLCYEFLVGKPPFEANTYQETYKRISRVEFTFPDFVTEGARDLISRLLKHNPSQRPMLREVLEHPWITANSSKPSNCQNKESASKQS
# Outline: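 Recombinant human AurA activity read by fluorescence after mobility-shift separation of product from substrate; 1 hour incubation. Chemicals first run in duplicate at 25 uM, then concentration series to 50 uM if over threshold; fitted relative to DMSO.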
# [3] = molecular target: human Fibroblast Growth Factor Receptor 1 (FGFR1), FGFR1 (gene 2260) (UniProt P11362); assay: NVS_ENZ_hFGFR1: NovaScreen (NVS) Enzymatic Assay for human Fibroblast Growth Factor Receptor 1 (FGFR1) (AID 2283159);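 on AC50: hits lower the signal so potencies describe inhibitors of the kinase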
# human Fibroblast Growth Factor Receptor 1 (FGFR1), FGFR1 (gene 2260), sequence (P11362 whole entry, looked up): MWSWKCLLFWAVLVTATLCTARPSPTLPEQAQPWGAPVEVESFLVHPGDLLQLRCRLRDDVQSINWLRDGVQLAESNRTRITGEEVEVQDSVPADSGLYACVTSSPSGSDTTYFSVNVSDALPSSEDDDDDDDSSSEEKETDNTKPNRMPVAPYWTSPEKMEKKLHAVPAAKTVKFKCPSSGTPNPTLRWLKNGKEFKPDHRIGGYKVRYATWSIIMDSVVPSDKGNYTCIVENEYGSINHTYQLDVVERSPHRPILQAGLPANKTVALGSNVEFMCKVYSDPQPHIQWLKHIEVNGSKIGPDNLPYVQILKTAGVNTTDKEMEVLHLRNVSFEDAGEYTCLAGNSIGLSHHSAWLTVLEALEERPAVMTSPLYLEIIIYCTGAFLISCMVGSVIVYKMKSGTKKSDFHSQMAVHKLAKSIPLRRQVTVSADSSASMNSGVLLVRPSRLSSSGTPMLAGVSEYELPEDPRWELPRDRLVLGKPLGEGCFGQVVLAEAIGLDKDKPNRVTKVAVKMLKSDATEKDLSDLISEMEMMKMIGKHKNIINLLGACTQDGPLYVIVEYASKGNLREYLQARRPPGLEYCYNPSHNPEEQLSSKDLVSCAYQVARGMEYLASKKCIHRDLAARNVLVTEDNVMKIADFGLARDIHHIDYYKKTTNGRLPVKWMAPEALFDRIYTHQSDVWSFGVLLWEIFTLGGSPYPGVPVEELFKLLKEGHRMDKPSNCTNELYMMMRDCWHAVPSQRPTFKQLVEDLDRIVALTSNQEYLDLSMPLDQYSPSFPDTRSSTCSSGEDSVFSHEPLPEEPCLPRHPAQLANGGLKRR
# Outline: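 Cell-free recombinant kinase with fluorescent substrate, product separated by electrophoretic mobility shift; read 1 hour after dosing, loss of signal relative to DMSO. Initial screen in duplicate at 25 uM, actives followed in concentration series.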
# [4] = molecular target: human Phosphatase and Tensin Homolog (PTEN), PTEN (gene 5728) (UniProt P60484); assay: NVS_ENZ_hPTEN: NovaScreen (NVS) Enzymatic Assay for human Phosphatase and Tensin Homolog (PTEN) (AID 2283203)
# human Phosphatase and Tensin Homolog (PTEN), PTEN (gene 5728), sequence (P60484 whole entry, looked up): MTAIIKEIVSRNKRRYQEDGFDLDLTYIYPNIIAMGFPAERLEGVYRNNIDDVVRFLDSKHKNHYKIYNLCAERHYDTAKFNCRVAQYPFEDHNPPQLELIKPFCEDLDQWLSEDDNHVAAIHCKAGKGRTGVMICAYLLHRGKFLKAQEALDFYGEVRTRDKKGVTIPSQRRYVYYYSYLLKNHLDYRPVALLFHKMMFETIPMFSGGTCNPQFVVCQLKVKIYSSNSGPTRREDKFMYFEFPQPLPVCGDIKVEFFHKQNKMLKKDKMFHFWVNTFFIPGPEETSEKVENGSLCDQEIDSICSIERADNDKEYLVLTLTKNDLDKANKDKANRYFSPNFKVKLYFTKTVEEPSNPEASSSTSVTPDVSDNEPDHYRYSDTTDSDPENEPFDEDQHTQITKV
# Outline: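 Loss of fluorescent product signal after mobility-shift separation reports PTEN activity, recombinant human enzyme, 1 h after compound addition. Single 25 uM duplicate screen, then concentration-response on actives; DMSO baseline.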
# [5] = molecular target: human Protein Tyrosine Phosphatase Non-receptor Type 2 (PTPN2), PTPN2 (gene 5771) (UniProt P17706); assay: NVS_ENZ_hPTPN2: NovaScreen (NVS) Enzymatic Assay for human Protein Tyrosine Phosphatase Non-receptor Type 2 (PTPN2) (AID 2283207)
# Outline: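 Activity measured as fluorescence after mobility-shift separation of substrate and product, 1 h after compound. Duplicate single-point 25 uM primary testing, concentration series for actives; inhibition scored as signal loss relative to DMSO baseline.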
# [6] = molecular target: human Tyrosine Protein Kinase Receptor Tie-2 (Tie2), TEK (gene 7010) (UniProt Q02763); assay: NVS_ENZ_hTie2: NovaScreen (NVS) Enzymatic Assay for human Tyrosine Protein Kinase Receptor Tie-2 (Tie2) (AID 2283225)
# human Tyrosine Protein Kinase Receptor Tie-2 (Tie2), TEK (gene 7010), sequence (Q02763 whole entry, looked up): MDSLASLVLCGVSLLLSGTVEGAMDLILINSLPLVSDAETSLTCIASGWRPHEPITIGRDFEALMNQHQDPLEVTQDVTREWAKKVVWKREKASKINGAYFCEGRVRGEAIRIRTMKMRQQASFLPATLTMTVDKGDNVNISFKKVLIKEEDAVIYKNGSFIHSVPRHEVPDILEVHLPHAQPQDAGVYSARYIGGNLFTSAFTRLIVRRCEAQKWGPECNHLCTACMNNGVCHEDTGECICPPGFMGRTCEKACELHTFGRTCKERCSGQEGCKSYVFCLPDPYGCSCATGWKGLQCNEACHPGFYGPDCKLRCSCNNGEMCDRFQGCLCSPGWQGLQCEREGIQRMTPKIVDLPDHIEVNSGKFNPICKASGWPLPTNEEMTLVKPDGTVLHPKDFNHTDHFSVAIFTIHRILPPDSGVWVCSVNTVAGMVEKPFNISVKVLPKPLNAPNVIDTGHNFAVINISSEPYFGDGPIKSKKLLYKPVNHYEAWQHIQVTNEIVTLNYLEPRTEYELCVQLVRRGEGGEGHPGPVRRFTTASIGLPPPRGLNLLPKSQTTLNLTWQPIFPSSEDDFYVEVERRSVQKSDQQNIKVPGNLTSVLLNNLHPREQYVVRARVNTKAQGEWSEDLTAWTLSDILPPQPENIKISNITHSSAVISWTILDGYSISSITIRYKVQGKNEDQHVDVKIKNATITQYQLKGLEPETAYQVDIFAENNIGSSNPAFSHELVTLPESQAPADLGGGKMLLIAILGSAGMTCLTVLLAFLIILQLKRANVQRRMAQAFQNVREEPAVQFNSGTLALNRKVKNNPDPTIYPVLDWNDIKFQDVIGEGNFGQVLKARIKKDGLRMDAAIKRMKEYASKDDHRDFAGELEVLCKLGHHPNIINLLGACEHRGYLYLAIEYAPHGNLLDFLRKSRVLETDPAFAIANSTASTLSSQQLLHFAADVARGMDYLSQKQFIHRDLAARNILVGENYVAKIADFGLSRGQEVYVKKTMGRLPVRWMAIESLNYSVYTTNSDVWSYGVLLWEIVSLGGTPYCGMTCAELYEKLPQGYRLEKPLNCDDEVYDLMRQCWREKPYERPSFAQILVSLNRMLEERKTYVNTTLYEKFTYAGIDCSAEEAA
# Outline: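 Substrate and product were separated by mobility shift and detected by fluorescence after a 1-hour reaction with recombinant Tie2. Chemicals passing a 25 uM single-point screen were titrated to a maximum of 50 uM. Results were normalized to DMSO baseline.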
# [7] = molecular target: Bile acid receptor (Homo sapiens) (UniProt Q96RI1); assay: NVS_NR_hFXR_Agonist: NovaScreen (NVS) Nuclear Receptor Binding Assay for human Farnesoid X Receptor Agonism (FXR) (AID 2283347)
# Outline: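 Agonist-mode FXR assay read by time-resolved FRET 1 h after compound addition, using isolated human receptor protein without cells. Duplicate 25 uM single-point primary screen, concentration series for confirmed actives; DMSO as baseline.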
# [8] = molecular target: human Mitogen-Activated Protein Kinase 1 (MAPK 1), MAPK1 (gene 5594) (UniProt P28482); assay: NVS_ENZ_hMAPK1: NovaScreen (NVS) Enzymatic Assay for human Mitogen-Activated Protein Kinase 1 (MAPK 1) (AID 2283175)
# human Mitogen-Activated Protein Kinase 1 (MAPK 1), MAPK1 (gene 5594), sequence (P28482 whole entry, looked up): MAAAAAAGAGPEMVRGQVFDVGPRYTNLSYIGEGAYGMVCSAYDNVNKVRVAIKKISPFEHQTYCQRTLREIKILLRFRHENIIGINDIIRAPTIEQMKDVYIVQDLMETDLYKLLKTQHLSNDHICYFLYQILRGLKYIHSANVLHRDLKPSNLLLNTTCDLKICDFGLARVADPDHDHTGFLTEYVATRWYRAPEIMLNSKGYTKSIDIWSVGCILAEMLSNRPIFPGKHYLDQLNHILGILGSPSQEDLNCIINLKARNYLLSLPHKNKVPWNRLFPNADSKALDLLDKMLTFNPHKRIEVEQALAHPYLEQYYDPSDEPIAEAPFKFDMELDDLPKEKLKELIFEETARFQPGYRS
# Outline: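 Cell-free recombinant human MAPK1 enzymatic assay, fluorescence/electrophoretic mobility shift read at 1 h; loss of signal vs DMSO. Primary screen in duplicate at 25 uM; actives (e.g. ≥30% inhibition) run as concentration-response up to 50 uM.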
# [9] = molecular target: Norway rat Vesicular Monoamine Transporter (VMAT2), neurotransmitter transporter, Slc18a2 (gene 25549) (UniProt Q01827); assay: NVS_TR_rVMAT2: NovaScreen (NVS) Transporter Assay for Norway rat Vesicular Monoamine Transporter (VMAT2), neurotransmitter transporter (AID 2283376);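 further: actives lower the bound radioligand signal below the DMSO level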
# Outline: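 Binding endpoint from rat forebrain tissue, cell-free; 1 h incubation; filtered radioligand counted; 25 uM duplicate primary then dose series; DMSO negative control.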
# [10] = molecular target: Caspase-1 (Homo sapiens) (UniProt P29466); assay: NVS_ENZ_hCASP1: NovaScreen (NVS) Enzymatic Assay for human Caspase 1 (CASP1) (AID 2283132)
# Outline: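 Compounds were first tested in duplicate at 25 uM, with follow-up concentration series up to 50 uM. The bacterially expressed enzyme was read by fluorescence at 1 h post-dosing. Signal loss versus DMSO baseline indicates reduced enzyme activity.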
# [11] = molecular target: human Protein Tyrosine Phosphatase Receptor Type C (PTPRC), PTPRC (gene 5788) (UniProt P08575); assay: NVS_ENZ_hPTPRC: NovaScreen (NVS) Enzymatic Assay for human Protein Tyrosine Phosphatase Receptor Type C (PTPRC) (AID 2283212)
# Outline: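 Absorbance-based phosphatase activity of human PTPRC protein extracted from yeast was measured 1 h post-dosing. Compounds first tested at 25 uM in duplicate, then those passing threshold in singleton concentration series to 50 uM.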
# [12] = molecular target: rat Neurotensin Receptor (NTS), Ntsr1 (gene 366274) (UniProt P20789); assay: NVS_GPCR_rNTS: NovaScreen (NVS) G Protein-Coupled Receptor Assay for rat Neurotensin Receptor (NTS) (AID 2283308)
# Outline: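 Single-point duplicates at 25 uM, then concentration series to 50 uM max for hits, measured radioligand displacement on rat forebrain membrane preparations. Bound label counted by filtration scintillation at 1 h; signal loss relative to DMSO fitted.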
# [13] = molecular target: human MET Proto-Oncogene, Receptor Tyrosine Kinase (MET), MET (gene 4233) (UniProt P08581); assay: NVS_ENZ_hMet: NovaScreen (NVS) Enzymatic Assay for human MET Proto-Oncogene, Receptor Tyrosine Kinase (MET) (AID 2283180)
# human MET Proto-Oncogene, Receptor Tyrosine Kinase (MET), MET (gene 4233), sequence (P08581 whole entry, looked up): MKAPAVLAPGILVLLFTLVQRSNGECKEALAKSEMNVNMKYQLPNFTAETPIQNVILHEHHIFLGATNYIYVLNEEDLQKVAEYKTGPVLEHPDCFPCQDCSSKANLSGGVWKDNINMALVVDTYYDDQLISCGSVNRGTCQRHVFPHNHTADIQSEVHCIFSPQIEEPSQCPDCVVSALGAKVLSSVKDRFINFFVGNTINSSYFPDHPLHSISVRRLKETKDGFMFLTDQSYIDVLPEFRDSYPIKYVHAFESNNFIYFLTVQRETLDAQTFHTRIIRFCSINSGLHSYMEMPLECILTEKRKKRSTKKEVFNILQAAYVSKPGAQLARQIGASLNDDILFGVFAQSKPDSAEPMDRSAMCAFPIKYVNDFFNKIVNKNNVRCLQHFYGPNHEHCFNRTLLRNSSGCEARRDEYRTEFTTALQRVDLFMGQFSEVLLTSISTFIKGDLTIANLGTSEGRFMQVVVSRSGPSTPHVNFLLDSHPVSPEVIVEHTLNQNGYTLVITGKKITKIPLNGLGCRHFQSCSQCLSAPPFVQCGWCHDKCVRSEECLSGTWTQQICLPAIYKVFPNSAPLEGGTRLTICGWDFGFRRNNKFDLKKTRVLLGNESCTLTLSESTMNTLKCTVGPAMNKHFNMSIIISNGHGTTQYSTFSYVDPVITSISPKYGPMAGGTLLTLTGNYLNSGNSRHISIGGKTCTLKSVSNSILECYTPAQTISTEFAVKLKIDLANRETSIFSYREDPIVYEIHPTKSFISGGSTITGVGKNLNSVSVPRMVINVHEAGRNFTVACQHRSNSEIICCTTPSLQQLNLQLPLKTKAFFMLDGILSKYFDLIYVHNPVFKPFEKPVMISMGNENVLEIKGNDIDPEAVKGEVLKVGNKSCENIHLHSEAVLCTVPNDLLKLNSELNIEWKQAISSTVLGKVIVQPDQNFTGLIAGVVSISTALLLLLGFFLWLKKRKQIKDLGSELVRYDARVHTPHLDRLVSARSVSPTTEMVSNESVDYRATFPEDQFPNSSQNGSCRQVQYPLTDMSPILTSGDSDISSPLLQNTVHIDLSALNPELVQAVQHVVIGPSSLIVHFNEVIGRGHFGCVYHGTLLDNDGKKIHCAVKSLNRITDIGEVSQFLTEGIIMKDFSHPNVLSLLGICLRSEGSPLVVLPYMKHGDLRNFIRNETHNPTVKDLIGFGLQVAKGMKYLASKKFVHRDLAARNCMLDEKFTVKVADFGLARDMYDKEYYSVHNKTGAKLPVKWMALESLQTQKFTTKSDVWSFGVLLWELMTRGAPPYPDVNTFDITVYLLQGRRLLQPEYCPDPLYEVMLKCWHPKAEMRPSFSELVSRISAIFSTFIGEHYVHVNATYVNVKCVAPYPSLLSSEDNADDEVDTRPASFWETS
# Outline: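 Hits from a 25 uM duplicate screen were retested in concentration series up to 50 uM. Enzyme activity was measured by fluorescence after electrophoretic separation of product from substrate, 1 h after compound addition, relative to DMSO.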
# [14] = molecular target: rat Monoamine Oxidase, MAO-B, Central (MAOBC), Maob (gene 25750) (UniProt P19643); assay: NVS_ENZ_rMAOBC: NovaScreen (NVS) Enzymatic Assay for rat Monoamine Oxidase, MAO-B, Central (MAOBC) (AID 2283238)
# Outline: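 Here MAO-B activity in rat brain preparations is quantified radiometrically, counts taken at 1.17 hours. Concentration-response runs reach 50 uM, with plate controls, and values are fitted as loss of signal from the DMSO baseline.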
# [15] = molecular target: rat Monoamine Oxidase, MAO-B, Peripheral (MAOBP), Maob (gene 25750) (UniProt P19643); assay: NVS_ENZ_rMAOBP: NovaScreen (NVS) Enzymatic Assay for rat Monoamine Oxidase, MAO-B, Peripheral (MAOBP) (AID 2283242)
# [16] = molecular target: human IkappaB Kinase alpha (IKKa), CHUK (gene 1147) (UniProt O15111); assay: NVS_ENZ_hIKKa: NovaScreen (NVS) Enzymatic Assay for human IkappaB Kinase alpha (IKKa) (AID 2283167)
# Outline: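 Compounds first run in duplicate at 25 uM, those meeting threshold (e.g. 30% inhibition) retested to maximum 50 uM. Enzyme activity of recombinant IKKa measured by fluorescence with electrophoretic mobility shift separation, 1 hour post-dosing, DMSO baseline.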
# [17] = molecular target: human p21 Activated Kinase 4 (PAK4), PAK4 (gene 10298) (UniProt O96013); assay: NVS_ENZ_hPAK4: NovaScreen (NVS) Enzymatic Assay for human p21 Activated Kinase 4 (PAK4) (AID 2283189)
# Outline: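 Extracted PAK4 enzyme activity read by fluorescence with mobility-shift separation 1 h after chemical addition. Duplicate single-concentration screen at 25 uM, DMSO as negative control.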
# [18] = TOX21_TRB_BLA_Agonist_Followup_viability: Viability Assessment in the Tox21 Thyroid Hormone Receptor beta Agonism Beta-lactamase (BLA) Follow-Up Assay (AID 2283956)
# Outline: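 Viability was read as CellTiter-Glo luminescence in the same wells as the TRb-bla agonist read-out. HEK293T GAL4-TRb LBD cells were treated for 18 h (37C, 5% CO2) at 11 concentrations in triplicate. Fits were bidirectional versus DMSO baseline.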
# [19] = molecular target: human Raf-1 Proto-Oncogene, serine/threonine Kinase (RAF1), RAF1 (gene 5894) (UniProt P04049); assay: NVS_ENZ_hRAF1: NovaScreen (NVS) Enzymatic Assay for human Raf-1 Proto-Oncogene, serine/threonine Kinase (RAF1) (AID 2283216)
# Outline: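 Single-point screening at 25 uM (duplicate), followed by singleton concentration-response to 50 uM maximum for chemicals exceeding threshold. Enzyme activity from fluorescent substrate-product mobility-shift separation after 1 h, relative to DMSO.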
# [20] = molecular target: human Ephrin type-A Receptor 2 (EphA2), EPHA2 (gene 1969) (UniProt P29317); assay: NVS_ENZ_hEphA2: NovaScreen (NVS) Enzymatic Assay for human Ephrin type-A Receptor 2 (EphA2) (AID 2283155)
# Outline: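 Enzyme activity of recombinant EphA2 read by fluorescence after mobility-shift separation, 1 h after dosing. Chemicals first tested at 25 uM (duplicate); those passing threshold run as concentration series, top 50 uM, single replicate, relative to DMSO.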
# [21] = molecular target: human Matrix Metalloproteinase-1 (MMP1), MMP1 (gene 4312) (UniProt P03956); assay: NVS_ENZ_hMMP1: NovaScreen (NVS) Enzymatic Assay for human Matrix Metalloproteinase-1 (MMP1) (AID 2283181)
# Outline: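 Cell-free fluorescent substrate assay of human MMP1, read after 1 h. A single 25 uM duplicate screen was followed by concentration series to a maximum of 50 uM for actives meeting threshold; inhibition analysed against DMSO baseline.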
compound,measurement,setting,value
O=C(O)C1(C(=O)Nc2ccc(Cl)cc2Cl)CC1,AC50,[1],7.12 µM (active)
same,AC50,[2],16.3 µM (active)
same,AC50,[3],18.3 µM (active)
same,AC50,[4],3.91 µM (active)
same,AC50,[5],10.1 µM (active)
same,outcome,[6],inactive
same,outcome,[7],inactive
C[Si]1(C)O[Si](C)(C)O[Si](C)(C)O[Si](C)(C)O1,outcome,[1],inactive
same,outcome,[8],inactive
same,outcome,[6],inactive
same,outcome,[9],inactive
O=S(=O)(O)c1ccc(N=Nc2c(O)ccc3cc(S(=O)(=O)O)ccc23)cc1,AC50,[10],25 µM (active)
same,outcome,[4],inactive
same,outcome,[11],inactive
same,outcome,[12],inactive
COc1ccc(OC(F)(F)F)cc1CN[C@H]1CCCN[C@H]1c1ccccc1,outcome,[1],inactive
same,outcome,[3],inactive
same,outcome,[8],inactive
same,outcome,[13],inactive
same,outcome,[6],inactive
same,outcome,[14],inactive
same,AC50,[15],36.5 µM (active)
O=c1[nH]cnc2c1ncn2[C@H]1CC[C@@H](CO)O1,outcome,[1],inactive
same,outcome,[2],inactive
same,outcome,[3],inactive
same,outcome,[16],inactive
same,outcome,[13],inactive
same,outcome,[17],inactive
same,outcome,[4],inactive
same,outcome,[5],inactive
same,outcome,[6],inactive
same,outcome,[18],inactive
O=C(O)c1ccccc1C(c1ccc(O)cc1)c1ccc(O)cc1,outcome,[1],inactive
same,outcome,[19],inactive
same,outcome,[14],inactive
O=C(NO)C1(NS(=O)(=O)c2ccc(Oc3ccc(F)cc3)cc2)CCOCC1,outcome,[1],inactive
same,outcome,[2],inactive
same,outcome,[20],inactive
same,outcome,[3],inactive
same,outcome,[13],inactive
same,AC50,[21],17.9 µM (active)
same,outcome,[17],inactive
same,outcome,[11],inactive
same,outcome,[6],inactive
same,outcome,[9],inactive
